Laboratory results from PubChem BioAssay (Tox21).
Several values for one entry are separate records, joined by “and”; a condition that tells them apart may be missing. Identical values can stand only once. Inconclusive results are not listed. The source holds several records for some structures; these can differ, active in one and inactive in another. Activity calls are given as the source filed them. Unless noted, the call rests on the fitted dose curve; in most records, active means well fitted curve in the direction sought with a large enough effect in the repeat runs; inconclusive means weak or mixed curves; inactive means no such curve, though single readings can be large; an effect the other way counts as inactive or inconclusive.

Tests used:
[1] = qHTS assay to identify small molecule antagonists of the glucocorticoid receptor (GR) signaling pathway - cell viability counter screen (AID 720693); further: nearly all actives have a fitted effect of over 55% in size
[2] = qHTS assay for identifying genotoxic compounds that show differential cytotoxicity against isogenic chicken DT40 cell lines with known DNA damage response pathways - wild type cell line (AID 743012); further: nearly all actives have a fitted effect of over 60% in size; further: potency means the concentration at half of the fitted maximal effect
Method in brief: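 300 wt DT40 cells/well; cpd (DMSO) pintool-transferred after ~0.5 h at 37 C/5% CO2; 40 h incubation; CellTiter-Glo added, 30 min RT; luminescence read.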

[3] = qHTS assay for identifying genotoxic compounds that show differential cytotoxicity against isogenic chicken DT40 cell lines with known DNA damage response pathways - Rev3 mutant cell line (AID 743014); further: nearly all actives have a fitted effect of over 55% in size; further: potency means the concentration at half of the fitted maximal effect
[4] = qHTS assay for identifying genotoxic compounds that show differential cytotoxicity against isogenic chicken DT40 cell lines with known DNA damage response pathways - Rad54/Ku70 mutant cell line (AID 743015); further: nearly all actives have a fitted effect of over 60% in size; further: potency means the concentration at half of the fitted maximal effect
[5] = qHTS assay to identify small molecule antagonists of the androgen receptor (AR) signaling pathway - cell viability counter screen (AID 743033; further: nearly all actives have a fitted effect of over 45% in size)
[6] = qHTS assay to identify small molecule antagonists of the androgen receptor (AR) signaling pathway using the MDA cell line - cell viability counter screen (AID 743041; further: nearly all actives have a fitted effect of over 45% in size)
Method in brief: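 Viability read by CellTiter-Fluor fluorescence in the same wells as the antagonist screen, added after 15.5 h of a 16 h, 37C exposure. Human breast carcinoma MDA-kb2 AR-luc cells, compounds co-dosed with agonist R1881.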

[7] = qHTS assay to identify small molecule antagonists of the thyroid receptor (TR) signaling pathway - cell viability counter screen (AID 743064); further: nearly all actives have a fitted effect of over 50% in size; further: potency means the concentration at half of the fitted maximal effect
Method in brief: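 Rat GH3 pituitary tumor cells stably expressing two TR response elements driving luciferase were plated, rested 4 h, then dosed with library compounds and T3 (1 nM final). After 23.5 h at 37 °C, CellTiter-Fluor was added for 30 min and fluorescence recorded.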

[8] = qHTS assay to identify small molecule antagonists of the thyroid receptor (TR) signaling pathway (AID 743065); further: nearly all actives have a fitted effect of over 55% in size; further: potency means the concentration at half of the fitted maximal effect
Method in brief: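 Antagonism measured as loss of luciferase signal in GH3 cells stably carrying a TRE-luciferase reporter, co-treated with compound and T3 (1 nM final) for 23.5 h at 37 C. Viability was read in the same well by CellTiter-Fluor.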

[9] = system: thyroid hormone receptor (rat, GH3 cells); assay: qHTS assay to identify small molecule agonists of the thyroid receptor (TR) signaling pathway (AID 743066; calls by dose curve)
[10] = qHTS assay to identify small molecule antagonists of the estrogen receptor alpha (ER-alpha) signaling pathway - cell viability counter screen (AID 743074; calls by dose curve;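 further: HEK293 cells carrying ER-alpha-UAS-bla reporter stimulated with 17beta-estradiol; nearly all actives have a fitted effect of over 45% in size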)
[11] = qHTS assay to identify small molecule antagonists of the estrogen receptor alpha (ER-alpha) signaling pathway using the BG1 cell line - cell viability counter screen (AID 743081);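 further: compound given together with 17beta-estradiol as the ER stimulus; series mostly up to about 70 µM; nearly all actives have a fitted effect of over 45% in size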
Aromatase (Homo sapiens) = Aromatase (Homo sapiens) (UniProt P11511); assay: qHTS assay to identify aromatase inhibitors (AID 743083); further: series mostly up to about 70 µM; nearly all actives have a fitted effect of over 55% in size
[12] = target: Estrogen receptor (Homo sapiens) (UniProt P03372); assay: qHTS assay to identify small molecule antagonists of the estrogen receptor alpha (ER-alpha) signaling pathway (AID 743069; active means well fitted curve in the direction sought with a large enough effect in the signal ratio in the repeat runs, not every such curve was filed as active; the % refers to the signal ratio)
Method in brief: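 Antagonist mode: compounds in DMSO were co-added with 17beta-estradiol to ER-alpha-bla HEK293 cells (2% charcoal-stripped serum) and left 18 h at 37C. Reporter inhibition was measured as FRET fluorescence after 2 h LiveBLAzer substrate at room temperature.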

[13] = target: Estrogen receptor (Homo sapiens) (UniProt P03372); assay: qHTS assay to identify small molecule agonists of the estrogen receptor alpha (ER-alpha) signaling pathway (AID 743075; calls by dose curve;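 further: HEK293 GripTite cells with ER-alpha and UAS-driven beta-lactamase reporter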)
[14] = target: Estrogen receptor (Homo sapiens) (UniProt P03372); assay: qHTS assay to identify small molecule agonists of the estrogen receptor alpha (ER-alpha) signaling pathway using the BG1 cell line (AID 743079); further: nearly all actives have a fitted effect of over 20% in size; further: potency means the concentration at half of the fitted maximal effect
[15] = qHTS assay to identify small molecule antagonists of the estrogen receptor alpha (ER-alpha) signaling pathway using the BG1 cell line (AID 743080; calls by dose curve;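 further: BG1 cells stimulated with 17beta-estradiol alongside compound; nearly all actives have a fitted effect of over 25% in size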; further: potency means the concentration at half of the fitted maximal effect)
Method in brief: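 After 5 days in phenol-red-free 10% charcoal-stripped FBS medium, BG1-Luc-4E2 cells were seeded, left 24 h at 37 C, co-treated with compounds and 17beta-estradiol for 21.5 h, then assayed for viability and luciferase.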

[16] = target: Androgen receptor (Homo sapiens) (UniProt P10275); assay: qHTS assay to identify small molecule antagonists of the androgen receptor (AR) signaling pathway (AID 743035; active means well fitted inhibition curve with a large enough effect in the signal ratio in the repeat runs, not every such curve was filed as active; the % refers to the signal ratio)
Method in brief: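 In this cell-based reporter screen, compounds were tested in concentration series against R1881-activated HEK293 cells expressing beta-lactamase under UAS control; after 16 h at 37C, FRET substrate was added and fluorescence read 2 h later.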

[17] = target: Androgen receptor (Homo sapiens) (UniProt P10275); assay: qHTS assay to identify small molecule agonists of the androgen receptor (AR) signaling pathway (AID 743036; active means well fitted activation curve with a large enough effect in the signal ratio in the repeat runs, with a control signal flat, not every such curve was filed as active; the % refers to the signal ratio)
Method in brief: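 Quantitative HTS of the Tox21 10K library in HEK293 cells bearing a stably integrated UAS-controlled beta-lactamase reporter. Compound exposure lasted 16 h at 37C. Reporter activity was detected by FRET substrate fluorescence after 2 h at room temperature.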

[18] = target: Androgen receptor (Homo sapiens) (UniProt P10275); assay: qHTS assay to identify small molecule agonists of the androgen receptor (AR) signaling pathway using the MDA cell line (AID 743040; further: nearly all actives have a fitted effect of over 20% in size)
Method in brief: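 Luciferase agonist assay: 16 h compound exposure at 37C without CO2 in MDA-kb2 AR-luc cells, whose MMTV promoter responds to both AR and GR. Luminescence measured after 30 min room-temperature incubation with ONE-Glo.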

[19] = target: Androgen receptor (Homo sapiens) (UniProt P10275); assay: qHTS assay to identify small molecule antagonists of the androgen receptor (AR) signaling pathway using the MDA cell line (AID 743042; further: nearly all actives have a fitted effect of over 55% in size)
Method in brief: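 Antagonist mode: compounds plus R1881 agonist added to MDA-kb2 AR-luc cells, incubated 16 h at 37C. Luciferase reporter luminescence quantified, with multiplexed CellTiter-Fluor readout for cell viability.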

Measured: Potency

Androgen receptor (Homo sapiens), sequence (P10275 whole entry, looked up): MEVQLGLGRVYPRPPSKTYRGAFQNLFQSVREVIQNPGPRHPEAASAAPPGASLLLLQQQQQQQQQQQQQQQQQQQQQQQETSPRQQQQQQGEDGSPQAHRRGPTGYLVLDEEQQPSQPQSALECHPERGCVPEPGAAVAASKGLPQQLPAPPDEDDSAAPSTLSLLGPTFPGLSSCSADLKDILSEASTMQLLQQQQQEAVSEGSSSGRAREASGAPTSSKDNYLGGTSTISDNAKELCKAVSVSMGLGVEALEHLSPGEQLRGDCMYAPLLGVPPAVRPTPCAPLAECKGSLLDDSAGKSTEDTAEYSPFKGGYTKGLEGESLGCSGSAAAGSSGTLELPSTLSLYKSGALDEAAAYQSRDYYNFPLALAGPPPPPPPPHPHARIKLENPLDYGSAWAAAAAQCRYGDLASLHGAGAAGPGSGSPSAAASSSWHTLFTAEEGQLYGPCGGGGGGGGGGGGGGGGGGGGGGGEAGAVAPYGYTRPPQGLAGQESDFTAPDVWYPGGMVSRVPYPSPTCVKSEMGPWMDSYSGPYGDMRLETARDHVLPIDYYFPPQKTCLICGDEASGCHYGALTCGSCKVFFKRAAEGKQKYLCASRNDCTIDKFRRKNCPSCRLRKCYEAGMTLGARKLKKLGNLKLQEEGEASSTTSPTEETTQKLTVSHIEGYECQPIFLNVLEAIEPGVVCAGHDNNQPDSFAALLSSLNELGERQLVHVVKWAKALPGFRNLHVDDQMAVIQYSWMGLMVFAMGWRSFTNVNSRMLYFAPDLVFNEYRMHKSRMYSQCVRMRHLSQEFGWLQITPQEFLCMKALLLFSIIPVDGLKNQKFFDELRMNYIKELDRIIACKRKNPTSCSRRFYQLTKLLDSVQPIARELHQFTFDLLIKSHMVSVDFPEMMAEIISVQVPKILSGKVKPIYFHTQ
Estrogen receptor (Homo sapiens), sequence (P03372 whole entry, looked up): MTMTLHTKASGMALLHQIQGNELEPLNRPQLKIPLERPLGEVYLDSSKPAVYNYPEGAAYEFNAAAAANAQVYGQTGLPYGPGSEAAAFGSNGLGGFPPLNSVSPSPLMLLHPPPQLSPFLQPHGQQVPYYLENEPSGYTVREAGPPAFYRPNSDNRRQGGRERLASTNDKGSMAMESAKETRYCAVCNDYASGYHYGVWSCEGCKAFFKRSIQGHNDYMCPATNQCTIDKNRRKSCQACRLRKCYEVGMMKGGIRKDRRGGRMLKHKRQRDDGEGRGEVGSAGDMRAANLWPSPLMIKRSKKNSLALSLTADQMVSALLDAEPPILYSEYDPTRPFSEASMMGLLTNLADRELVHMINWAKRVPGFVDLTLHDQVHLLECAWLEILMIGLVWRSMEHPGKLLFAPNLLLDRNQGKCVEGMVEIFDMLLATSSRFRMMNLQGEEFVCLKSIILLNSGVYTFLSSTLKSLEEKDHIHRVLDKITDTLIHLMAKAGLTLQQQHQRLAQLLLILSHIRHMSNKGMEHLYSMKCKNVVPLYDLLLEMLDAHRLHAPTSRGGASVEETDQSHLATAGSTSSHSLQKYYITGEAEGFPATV
Aromatase (Homo sapiens), sequence (P11511 whole entry, looked up): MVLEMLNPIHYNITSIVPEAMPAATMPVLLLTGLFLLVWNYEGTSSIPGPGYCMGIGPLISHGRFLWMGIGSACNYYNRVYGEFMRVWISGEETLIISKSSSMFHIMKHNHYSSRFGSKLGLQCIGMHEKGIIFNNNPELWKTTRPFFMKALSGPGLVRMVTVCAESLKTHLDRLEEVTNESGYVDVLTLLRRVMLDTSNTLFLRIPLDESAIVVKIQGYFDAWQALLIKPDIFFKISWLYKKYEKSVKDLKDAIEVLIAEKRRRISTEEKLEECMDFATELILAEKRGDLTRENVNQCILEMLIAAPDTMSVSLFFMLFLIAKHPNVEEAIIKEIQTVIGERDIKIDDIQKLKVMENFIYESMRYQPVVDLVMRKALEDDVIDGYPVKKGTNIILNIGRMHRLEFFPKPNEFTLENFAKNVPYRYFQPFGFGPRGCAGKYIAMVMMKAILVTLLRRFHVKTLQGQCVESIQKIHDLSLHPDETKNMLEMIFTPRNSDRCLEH

NCC(O)c1ccc(O)cc1 (configuration not stated)
inactive: [1] | [2] | [3] | [4] | [5] | [6] | [7] | [8] | [9] | [10] | [11] | Aromatase (Homo sapiens)

c1ccc(OP(Oc2ccccc2)Oc2ccccc2)cc1
inactive: [1] | [2] | [3] | [4] | [6] | [7] | [8] | [9] | [12] | [10] | [13] | [14] | [15] | [11] | Aromatase (Homo sapiens)

BrCCBr
inactive: [1] | [2] | [4] | [6] | [7] | [8] | [9] | [12] | [10] | [13] | [14] | [15] | [11] | Aromatase (Homo sapiens)
18.8 µM (active) and inactive: [3]

CCN(CC)CCO
inactive: [1] | [2] | [3] | [4] | [5] | [6] | [7] | [8] | [9] | [10] | [11] | Aromatase (Homo sapiens)

O=S(=O)(c1ccc(Cl)cc1)c1cc(Cl)c(Cl)cc1Cl
inactive and 54.5 µM (active): [4]
inactive: [1] | [5] | [6] | [7] | [8] | [9] | [12] | [10] | [13] | [11] | Aromatase (Homo sapiens)
inactive and 48.6 µM (active): [2]
inactive and 61.1 µM (active): [3]
active: [15] 48.6 µM

c1ccc2c(c1)Oc1ccccc1O2
inactive: [1] | [2] | [3] | [4] | [5] | [6] | [7] | [8] | [9] | [10] | [11] | Aromatase (Homo sapiens)

CC(C)OC(=O)Nc1ccccc1
active: [14] 30.7 µM and 54.5 µM
inactive: [1] | [2] | [3] | [4] | [6] | [7] | [8] | [9] | [12] | [10] | [13] | [15] | [11] | Aromatase (Homo sapiens)

COCCl
inactive and 13.8 µM (active): [3]
inactive: [1] | [2] | [4] | [16] | [17] | [18] | [6] | [19] | [7] | [8] | [9] | [10] | [11] | Aromatase (Homo sapiens)

Clc1ccccc1Cl
inactive: [1] | [2] | [3] | [4] | [5] | [6] | [7] | [8] | [9] | [10] | [11] | Aromatase (Homo sapiens)

CCCCN(CCCC)SN(C)C(=O)Oc1cccc2c1OC(C)(C)C2
inactive: [1] | [5] | [6] | [10] | [13] | [15] | [11] | Aromatase (Homo sapiens)
inactive and 54.5 µM (active): [14]
inactive and 24.3 µM (active): [7]
active: [2] 30.6 µM | [3] 48.6 µM | [4] 30.6 µM | [8] 21.7 µM
